Screens from PubChem.
This is a sample that favours compounds with a hit; in the whole collection about 6.2% have one here.
MARV entry inh = inhibitors of Marburg virus binding or cell entry | Potency, µM (top dose mostly 37.8 µM), without a hit: top-dose activity change, negative = inhibition, most hits filed as inhibitors | AID 540276 | Marburg virus pseudotyped entry inhibition, cell reporter | 300,000 tested, 1.8% active; calls by dose curve; tested in HEK293 cells; note: potency is the fitted concentration of half-maximal effect
FMDV inh = antivirals against foot and mouth disease virus; 410,000 tested, 1.2% active; Potency, µM (top dose mostly 57.9 µM), for inactives: top-dose activity change, negative = inhibition, actives largely listed as inhibitors; FMDV antiviral cell-based qHTS; calls by dose curve; tested in HEK293T cells; note: read-out not given here; potency is the fitted concentration of half-maximal effect; nearly all actives have a fitted effect of over 45% in size
LASV entry inh = inhibitors of Lassa virus binding or cell entry; Lassa virus pseudotype entry inhibition, cell reporter; Potency, µM (series often up to 37.9 µM), for inactives: top-dose activity change, negative = inhibition, hits mostly inhibitors; 300,000 tested, 1.2% active; AID 540256; calls by dose curve; tested in HEK293 cells; note: potency is the fitted concentration of half-maximal effect; nearly all actives have a fitted effect of over 50% in size
HCMV inh = inhibitors of human cytomegalovirus | HFF cells, HCMV-luciferase reporter, 72 h; active compounds read low | activity change, negative = inhibition, % at 57.5 µM | 410,000 tested, 4.5% active | AID 1259415; in the data active = activity change below about -60%; inconclusive = no clear call, values can overlap the other calls; inactive = above about -39%
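Human foreskin fibroblasts infected with luciferase-reporter HCMV at MOI 1 PFU/cell, compounds at two doses. Luciferase measured 72 h post infection; normalized to buffer-only basal and Salinomycin (10uM) controls.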
Active calls of the source: *; ? = inconclusive; / = no result given; + = active, no number; [ ] = remark or other dose. % is set by controls: 0 for no effect and ±100 for the full control effect.

SMILES	MARV entry inh	FMDV inh	LASV entry inh	HCMV inh
COc1ccc2c(c1)[nH]c1c(=O)n(/N=C/c3ccc(OC)c(CN4CCCCC4)c3)cnc12	/	-13%	/	-31
Cc1ccc(NC(=O)Cc2ccc(-n3c(C)nc4cccnc43)cc2)cc1C	/	?	?	+
CC1CCN(CCC(=O)N/N=C/c2ccc([N+](=O)[O-])cc2)CC1	-7%[46.1 µM]	-2%	/	-7
O=C(Nc1ccc2c(c1)C(=O)OC2)c1ccccc1Cl	?	24%	0%[46.1 µM]	-91*
COc1ccc(CCNC(=O)c2ccc(N(C)S(=O)(=O)c3ccc(C)cc3)cc2)cc1	-22%[46.1 µM]	?	?	-11
Cc1nc2ccccc2c(=O)n1-c1cc([N+](=O)[O-])cc([N+](=O)[O-])c1	/	-12%	/	-30
CC1(C)OC2OC(COC(=O)c3ccccc3)C3OC(C)(C)OC3C2O1 (configuration not stated)	-15%	46%	23%	12
Cc1ccc(-n2ncc(C(=O)NCCN3CCc4ccccc4C3)c2C2CCN(C(=O)OC(C)(C)C)CC2)cc1	/	-6%	?	+
O=C(Nc1ccc2c(c1)N(Cc1ccccc1)C(=O)c1ccccc1S2)NC1CC1	?	-15%	?	0
CCCCCC[n+]1ccccc1/C=C/c1ccc(N(C)C)cc1	/	?	/	-97*
Cc1cccn2c(=O)c3cc(C(=O)NCCN4CCOCC4)c(=N)n(CCN4CCOCC4)c3nc12	?	-8%	-1%	12
CCN1CCN(c2cc(C)c3cc(NC(=S)N4CC(C)CC(C)C4)ccc3n2)CC1 (configuration not stated)	?	-2%	-27%	?
COc1cccc(-c2cc3nc4c(c(NCC(C)(C)CN(C)C)n3n2)CCCC4)c1	?	-6%	?	-69*
O=C(O)c1ccc(Nc2nc3ccccc3nc2NS(=O)(=O)c2ccc(F)cc2)cc1	/	16%	/	21
CCN(CC)C(=O)C1CCCN(c2ncnc3c2cnn3-c2cccc(C)c2)C1 (configuration not stated)	?	14µM*	-9%	-37
Cc1ccc(CNC(=O)CCS(=O)(=O)c2ccc3c(c2)NC(=O)CO3)cc1	/	-3%	/	-32
O=C(Nc1ccn(Cc2c(F)c(F)c(F)c(F)c2F)n1)c1ccc(COc2ccccc2Cl)cc1	?	?	?	-14
O=C(Nc1ccc(C(=O)N2CCC(N3CCCC3)CC2)cc1)c1ccc(Br)o1	/	-23%	/	/
CCOc1ccccc1NC(=O)N1CCC(NC(=O)c2cccc(C)c2)CC1	-4%	-16%	0%	19
C=CCn1c(-c2cccc(OC)c2OC)n[nH]c1=S	?	?	-26%	-70*
CCCn1c(SCC(=O)N2CC(=O)Nc3ccccc32)nc2ccccc21	-22%[46.1 µM]	-7%	-21%	4
CC1CCCN(CCCNC(=O)c2ccc3c(c2)N(Cc2ccc(Cl)cc2)C(=O)c2ccccc2S3(=O)=O)C1 (configuration not stated)	?	-4%	?	-100*
COc1ccc2oc(=O)c(C(=O)NCc3ccc(C)cc3)cc2c1	/	5%	/	-100*
Nc1cc(=O)[nH]c(=O)n1-c1cccc(F)c1	-2%[46.1 µM]	-1%	15%	-84*
CN=C1SC(CC(=O)Nc2ccc(F)cc2F)C(=O)N1/N=C/c1ccc(OC(F)F)c(OC)c1 (configuration not stated)	2%[46.1 µM]	-30%	-17%	?
SMILES	MARV entry inh	FMDV inh	LASV entry inh	HCMV inh
COCCNC(=O)/C(C#N)=C/c1ccc(O)cc1	2%	46%	/	0
CC1=NOC(=O)/C1=C\c1ccc(-c2cc(Cl)ccc2Cl)o1	9%	10µM*	22%	-104*
Cc1nc2c3cccnc3nn2c(C)c1CCC(=O)NCc1ccccc1Cl	?	-8%	20%[46.1 µM]	-6
CC1CCC2C(C1)Nc1c(C(=O)O)cccc1C2(C)C (configuration not stated)	-17%[46.1 µM]	-6%	/	?
O=[N+]([O-])c1ccc2c(c1)C(=NO)c1cc(F)ccc1-2	-17%	-20%	-5%	-95*
O=C(Nc1nc2c(s1)CCCC2)C1COc2ccccc2O1 (configuration not stated)	?	-23%	5.8µM*	-15
O=C(CCSc1nc2ccccc2s1)N/N=C/c1c(O)ccc2ccccc12	?	-5%	?	-99*
O=C(Nc1cccc(-c2cnc3ccccc3n2)c1)c1ccccc1	-11%	46%	2%	-17
COc1ccccc1C1=NNC(=NCc2ccccc2)SC1	?	24%	12%	-60*
COc1cccc(C(=O)N/N=C/C(Br)=C/c2ccccc2)c1	?	6%	-21%	?
CCCCOC(=O)CSC1=C(C#N)C(c2ccc3c(c2)OCO3)CC(=O)N1 (configuration not stated)	7%	-27%	6%	-33
COc1ccccc1C(=O)Nc1ccc(N2CCCCC2)cc1	7.9µM*	5%	?	-8
COc1ccc(CNC(C)C2COc3ccccc3O2)c(OC)c1 (configuration not stated)	11µM*	-23%	2%	-8
CCOC(=O)c1sc2nc(N3CCOCC3)c3c(c2c1N)CCN(Cc1ccccc1)C3	?	-13%	16µM*	-31
CCOc1ccc(S(=O)(=O)N(C)CCO)cc1-c1nc2c(C(C)(C)C)nn(C)c2c(=O)[nH]1	-31%	0%	2.8µM*	-13
Clc1ccc2nnnc(-c3ccccc3)c2c1	6.5µM*	?	10µM*	-102*
CCOC(=O)c1ccc(NC(=O)Nc2ccc(Cl)cn2)cc1	12%[46.1 µM]	-15%	-2%	-2
CCOC(=O)C1=C(O)CCn2c1nc1ccccc12	24%	-12%	-6%	-107*
O=C1C2C3C=CC(CC3)C2C(=O)N1c1ccccc1F (configuration not stated)	2%[46.1 µM]	-14%	-4%[46.1 µM]	-63*
Cn1c(=O)n(C)c2cc([N+](=O)[O-])c(N3CCN(C(=O)c4cccc(F)c4)CC3)cc21	-6%[46.1 µM]	?	?	1
Cc1ccc2oc(-c3ccc(NC(=O)c4ccc5c(c4)OCO5)cc3)nc2c1	2%	22%	7%	-37
CCC(=O)c1cn(CC(=O)Nc2ccccc2)c2ccccc12	?	-6%	?	3
COc1ccc(CC(=O)Nc2ccc(-c3nnc(-c4ccccc4)o3)cc2)cc1OC	20%	43%	25%[14.3 µM]	19
O=C(NC1CCC(O)CC1)c1cccc2cccnc12 (configuration not stated)	3%[46.1 µM]	-13%	20%	-1
Cc1ccc(S(=O)(=O)CCC(=O)Nc2nc(-c3ccncc3)cs2)cc1	/	?	/	-10
SMILES	MARV entry inh	FMDV inh	LASV entry inh	HCMV inh
Cc1ccc(NC(=O)c2ccc(NCCCN3CCOCC3)c([N+](=O)[O-])c2)cc1Cl	?	32µM*	?	?
O=S(=O)(c1cccc(S(=O)(=O)N2CCC(Cc3ccccc3)CC2)c1)N1CCOCC1	?	-4%	-9%	-9
N#Cc1nccnc1S(=O)(=O)c1cccs1	-35%	?	1%	-97*
COc1ccc(OC)c(NC(=O)COC(=O)c2c3c(nc4ccccc24)CCCC3)c1	5.2µM*	?	21µM*	-32
COc1ccccc1CC(=O)Nc1ccc2nc(Nc3cccc(Cl)c3)cc(C)c2c1	/	-20%	3.2µM*	?
O=C1C(=O)N(Cc2ccco2)C(c2cccc(Cl)c2)/C1=C(\O)c1ccc2c(c1)OCCO2 (configuration not stated)	3%	-15%	3%	-22
c1ccc(CNc2nc(NCc3ccccc3)c3ccccc3n2)cc1	?	?	10µM*	/
